From PubChem BioAssay
VDR inh: inhibitors of human vitamin D receptor. Potency, µM, for the others: max response, negative = inhibition, usual class: inhibitors. AID 504847. VDR-SRC2-3 peptide fluorescence polarization, 2 h. hit rate 0.93% among 400,000. P11473; further: potency means the concentration at half of the fitted maximal effect; on the % scale 0 is the no-effect control and ±100 the full control effect
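Signal is fluorescence polarization, reporting how far test compounds block the interaction of VDR with the SRC2-3 coregulator peptide after a 2 h room-temperature incubation.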
KDM4E inh: blocks human JMJD2E demethylase activity; B2RXH2; JMJD2E catalytic domain, FDH-coupled NADH fluorescence (FDH is formaldehyde dehydrogenase); Potency, µM (titrated, usually from 57.1 µM), for the others: at the top dose activity change, negative = inhibition, usual class: inhibitors; hit rate 1.6% among 230,000; AID 2147; active means well fitted inhibition curve with a large enough effect, not every such curve was filed as active; inconclusive means small, poorly fitted or top-dose-only effect, or another doubt; inactive means no such curve, though single readings can be large or run the other way;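 further: potency means the concentration at half of the fitted maximal effect; 0% = wells with enzyme and -100% = buffer wells without enzyme; nearly all actives have a fitted effect of over 50% in size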
Target sequence (B2RXH2 1-337 limits assumed): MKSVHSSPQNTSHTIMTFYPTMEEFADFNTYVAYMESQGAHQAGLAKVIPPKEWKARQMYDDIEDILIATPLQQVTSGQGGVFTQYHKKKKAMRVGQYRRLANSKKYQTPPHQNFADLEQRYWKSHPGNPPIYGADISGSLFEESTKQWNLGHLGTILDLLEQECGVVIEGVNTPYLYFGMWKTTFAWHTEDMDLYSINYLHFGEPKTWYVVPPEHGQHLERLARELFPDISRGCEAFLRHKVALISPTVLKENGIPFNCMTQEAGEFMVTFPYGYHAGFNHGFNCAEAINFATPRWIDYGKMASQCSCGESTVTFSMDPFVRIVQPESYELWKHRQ
HTT ATP protect: protects HTT-Q103 PC12 cells, measured by ATP. Potency, µM (titrated, usually from 56.4 µM), inactives show cytoprotection (ATP increase), hits mostly activators. hit rate 0.14% among 230,000. PC12 HTT-Q103 induced, cytoprotection, ATP luminescence, 40 h; further: potency means the concentration at half of the fitted maximal effect; % of control where 0% means no effect; nearly all actives have a fitted effect of over 45% in size
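PC12 cells stably carrying ecdysone-inducible Htt exon 1 (Q103)–GFP were induced with 100 nM tebufenozide (final) alongside library compounds in a dose series. Cytoprotection was scored as retained ATP by ATPlite luminescence.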
GoLoco inh red: RGS12 GoLoco-Gai1 interaction inhibition; hit rate 0.44% among 230,000; AID 880; Potency, µM (titrated, usually from 61.6 µM), without a hit: at the top dose activity, negative = inhibition, most hits filed as inhibitors; P63096; Gai1:RGS12 GoLoco peptide FP, rhodamine, 10 min; active means well fitted inhibition curve with a large enough effect, not every such curve was filed as active; inactive means no such curve, though single readings can be large or run the other way; further: potency means the concentration at half of the fitted maximal effect; on the % scale 0 is the no-effect control and ±100 the full control effect; nearly all actives have a fitted effect of over 30% in size
Target sequence (P63096 whole entry, looked up): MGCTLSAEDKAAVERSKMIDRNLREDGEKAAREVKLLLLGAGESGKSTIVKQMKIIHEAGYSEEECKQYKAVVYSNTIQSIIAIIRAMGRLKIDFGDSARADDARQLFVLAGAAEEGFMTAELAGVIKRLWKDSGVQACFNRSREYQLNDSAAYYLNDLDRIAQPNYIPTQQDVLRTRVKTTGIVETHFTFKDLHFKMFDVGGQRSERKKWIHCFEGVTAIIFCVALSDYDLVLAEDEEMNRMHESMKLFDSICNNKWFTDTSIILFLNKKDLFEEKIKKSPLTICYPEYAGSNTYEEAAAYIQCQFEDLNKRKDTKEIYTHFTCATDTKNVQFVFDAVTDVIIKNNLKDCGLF
Coupling enz: coupling enzyme interference in Giardia aldolase counter-screen. coupling enzyme system counterscreen, AmpLite Red fluorescence. activity change, negative = inhibition, % at 58.2 µM, hits read low. hit rate 0.67% among 290,000. AID 2472; in the data active means activity change below about -30%; further: on the % scale 0 is the no-effect control and ±100 the full control effect
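First, compound is pin-transferred into glyceraldehyde-3-phosphate coupling-enzyme reagent at 57.5 uM final and held 10 min at RT. Next, substrate, coupling system and AmpLite Red are added. After 20 min RT, fluorescence (525/598 nm) is read.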
HttQ103 aggreg: inhibitors of mutant huntingtin aggregate formation in PC12 cells; PC12 HttQ103-GFP aggregates, Acumen cytometry, 40 h; Potency, µM (top dose mostly 46.1 µM), without a hit: at the highest dose activity change, negative = inhibition, hits mostly inhibitors; hit rate 1.1% among 220,000; AID 1688; further: potency means the concentration at half of the fitted maximal effect; on the % scale 0 is the no-effect control and ±100 the full control effect; nearly all actives have a fitted effect of over 60% in size
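Using laser scanning cytometry, GFP-positive aggregates were counted after lysis of PC12 cells induced with 100 nM tebufenozide to express HTT exon 1 Q103–GFP. Compounds were tested in titration.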
Numbers without * were called inactive; [ ] = remark or other dose. Sampled rows, rich in hits. Any-hit rate of the full collection: about 2.3%. Unless noted, the call rests on the fitted dose curve; in most records, active means well fitted curve in the direction sought with a large enough effect; inconclusive means small, poorly fitted or top-dose-only effect, or another doubt; inactive means no such curve, though single readings can be large; an effect the other way counts as inactive or inconclusive.

How did COc1ccc(Cn2nnc3c(C)n[nH]c(=O)c32)cc1 do in these assays?
VDR inh: 7%; Coupling enz: 0

How did c1ccc(CSc2ccc(-c3cccs3)nn2)cc1 do in these assays?
VDR inh: -24%; KDM4E inh: -3%; HTT ATP protect: 5%[10 µM]; GoLoco inh red: 15%; Coupling enz: 1; HttQ103 aggreg: 11%

What do the screens show for `Cc1ccc(O)c(CO)n1`?
VDR inh: -16%; KDM4E inh: inconclusive; HTT ATP protect: 28%[10 µM]; GoLoco inh red: -2%; Coupling enz: 3; HttQ103 aggreg: 17%[9.22 µM]

What do the screens show for `O=C(CCC(=O)Nc1ccc(F)cc1)N/N=C/c1ccccc1O`?
VDR inh: -10%; KDM4E inh: 25µM*; HTT ATP protect: -41%; GoLoco inh red: 12%; Coupling enz: -2; HttQ103 aggreg: inconclusive

How did Cc1ccccc1N=C/C=C1\N(C)c2ccccc2C1(C)C do in these assays?
VDR inh: 10%; KDM4E inh: inconclusive; HTT ATP protect: -61%; GoLoco inh red: 209%; Coupling enz: -10; HttQ103 aggreg: 14µM*

What do the screens show for `C=CC1=C2C=C(C3CC3)N(CCCCO)C=C2C(=O)C(C)(OC(=O)c2ccco2)C1=O` (stereo unspecified)?
KDM4E inh: inconclusive; HTT ATP protect: -20%[10 µM]; GoLoco inh red: -13%[14.2 µM]; Coupling enz: -42*

How did Cc1nc2sc(-c3ccccc3)cc2c(=O)n1N do in these assays?
VDR inh: -6%; KDM4E inh: inconclusive; HTT ATP protect: -37%[10 µM]; GoLoco inh red: -8%; Coupling enz: -3; HttQ103 aggreg: 31%[9.22 µM]

Results for O=C(CSc1ccc(C(F)(F)F)cn1)Nc1ccccc1 ?
VDR inh: -7%; KDM4E inh: -15%; HTT ATP protect: -3%[10 µM]; GoLoco inh red: 4%; Coupling enz: -1; HttQ103 aggreg: -14%[9.22 µM]

What do the screens show for `Cc1ccc(N2CCN(C(=S)c3ccc(N(C)C)cc3)CC2)cc1`?
VDR inh: inconclusive; KDM4E inh: -6%; HTT ATP protect: 3%[10 µM]; GoLoco inh red: 22%; Coupling enz: 0; HttQ103 aggreg: inconclusive

What do the screens show for `N#C/C(=N\Nc1cccc([N+](=O)[O-])c1)C(=O)c1ccc(Br)cc1`?
VDR inh: -26%; KDM4E inh: -3%; GoLoco inh red: 16%; Coupling enz: 12; HttQ103 aggreg: 1.8µM*

What do the screens show for `COc1ccc(/C=C/C2=CCN(Cc3ccc(OC)cc3)CC2)cc1`?
VDR inh: -2%; KDM4E inh: 28µM*; HTT ATP protect: -69%; GoLoco inh red: -3%; Coupling enz: 5; HttQ103 aggreg: -32%

How did O=[N+]([O-])c1ccc(O)c(/C=N\N=C2c3ccccc3-c3ccccc32)c1 do in these assays?
VDR inh: 5%; KDM4E inh: 9%; HTT ATP protect: 26%[10 µM]; GoLoco inh red: 14%; Coupling enz: 3; HttQ103 aggreg: 11µM*

What do the screens show for `COc1ccc(CN2C(=O)Cc3c2nc(N)c2c(N)nc(N4CCCCC4)c(C#N)c32)cc1`?
KDM4E inh: 14µM*; HTT ATP protect: -74%[10 µM]; GoLoco inh red: 92%; Coupling enz: -8; HttQ103 aggreg: inconclusive

What do the screens show for `CC(=O)Oc1ccc(/C=C2/C(=O)N(c3ccccc3)N=C2C)cc1`?
VDR inh: inconclusive; Coupling enz: 2

How did CCOc1ccc(CNS(=O)(=O)c2c(C(=O)N3CCCCCC3)c(C)n(C)c2C)cc1OC do in these assays?
VDR inh: 4%

How did Cn1nc(C(F)(F)F)c(/C=N/OC(=O)c2ccccc2Cl)c1SCc1ccc(Cl)cc1 do in these assays?
VDR inh: -1%; KDM4E inh: 5%; HTT ATP protect: -78%; GoLoco inh red: -5%; Coupling enz: -3; HttQ103 aggreg: inconclusive

How did COC(=O)c1ccc(C(NC(=O)OCc2ccccc2)/C(=C/[C@@H](C)C(=O)NCc2ccc(OC)c(OC)c2)c2cccnc2)cc1 (stereo partly specified) do in these assays?
KDM4E inh: 1%; HTT ATP protect: -43%; GoLoco inh red: 3%; Coupling enz: 1

Results for CC(O)/C=C/c1cccc[n+]1C (stereo unspecified) ?
VDR inh: -12%; KDM4E inh: 7.9µM*; HTT ATP protect: -7%; GoLoco inh red: 7.9µM*; Coupling enz: -5; HttQ103 aggreg: 9%

Results for c1csc(-c2nn3c(C4COc5ccccc5O4)nnc3s2)c1 (stereo unspecified) ?
VDR inh: inconclusive; KDM4E inh: 32µM*; HTT ATP protect: -13%[0.074 µM]; GoLoco inh red: -7%; Coupling enz: 1; HttQ103 aggreg: -27%

Results for O=C(O)CCNS(=O)(=O)c1ccc2ccccc2c1 ?
VDR inh: 7%; KDM4E inh: 6%; HTT ATP protect: -8%; GoLoco inh red: -1%; Coupling enz: 9; HttQ103 aggreg: 1%[9.22 µM]

How did CN(C)Cc1c(-c2ccc(Cl)cc2)nc2ccccn12 do in these assays?
VDR inh: 9%; KDM4E inh: inconclusive; HTT ATP protect: -38%; GoLoco inh red: 12%; Coupling enz: -3; HttQ103 aggreg: 0.032µM*

Results for O=C(O)CCN1C(=O)/C(=C\c2cccc(Oc3ccccc3)c2)SC1=S ?
VDR inh: 35µM*; Coupling enz: 13

How did CCc1nc2nc(C)cc(Nc3ccc(OC)cc3OC)n2n1 do in these assays?
VDR inh: -13%

Results for CC(=O)Nc1ccc(-c2nc3ccc(Cl)cc3[nH]2)cc1 ?
VDR inh: 9%; KDM4E inh: inconclusive; HTT ATP protect: -16%[1.9 µM]; GoLoco inh red: 18%; Coupling enz: 2

What do the screens show for `CNc1ccc(/C=C2\COc3ccccc3C2=O)cc1[N+](=O)[O-]`?
VDR inh: -9%; KDM4E inh: 1%; HTT ATP protect: 2%; GoLoco inh red: 7%; Coupling enz: 5; HttQ103 aggreg: 8%

What do the screens show for `CCN(CC)N=Nc1ccc(S(=O)(=O)Nc2nc(C)cc(C)n2)cc1`?
VDR inh: 12%; Coupling enz: 1

How did CCN(CC)c1ccc(N=C2C=CC(=O)C=C2NC(C)=O)cc1 do in these assays?
VDR inh: 71µM*

Results for CCCc1[nH][nH]c(=O)c1C(c1cccc(Cl)c1)C(C#N)C#N (stereo unspecified) ?
VDR inh: -25%; KDM4E inh: 4%; HTT ATP protect: 5%; GoLoco inh red: 18%; Coupling enz: -2; HttQ103 aggreg: -13%[9.22 µM]

Results for COc1ccc(OC)c(C2C(C(C)=O)=C(C)Nc3ncnn32)c1 (stereo unspecified) ?
VDR inh: -6%; Coupling enz: -1

What do the screens show for `Oc1ccc(/C=N/N=C(c2ccccc2)c2ccccc2)c(O)c1O`?
VDR inh: -27%; KDM4E inh: 14µM*; HTT ATP protect: 11%[10 µM]; GoLoco inh red: 5%; Coupling enz: -17; HttQ103 aggreg: inconclusive

Results for O=C(NNc1ccccc1[N+](=O)[O-])Nc1ccc(Cl)c(Cl)c1 ?
VDR inh: -10%; KDM4E inh: -29%; GoLoco inh red: 18%; Coupling enz: 1; HttQ103 aggreg: 11µM*
